Compounds with a hit are over-represented: about 1.1% of the library has one in this group of screens.
AMA1 RON2 block = AMA1-RON2 (P. falciparum) interaction inhibition. Potency, µM (doses to about 58.2 µM), actives largely listed as inhibitors. AID 720542. hit rate 0.2% among 360,000. AlphaScreen AMA1-biotinylated RON2 peptide binding; note: nearly all actives have a fitted effect of over 45% in size
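AMA1 (3D7) with his tag at 25 nM final met compounds first, then biotinylated RON2 peptide at 25 nM; detection used donor plus acceptor beads, 10 µg/mL apiece, read by AlphaScreen after 30 min at room temperature.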
AmpC inh detg = blocks E. coli AmpC beta-lactamase in detergent assay | AmpC hydrolysis of nitrocefin, absorbance 480 nm, 0.01% Triton | Potency, µM (top dose mostly 114 µM), actives largely listed as inhibitors | hit rate 0.041% among 370,000; note: nearly all actives have a fitted effect of over 25% in size
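20 mM phosphate pH 7.0 + 0.01% (detergent screen) or 0.0001% Triton X-100; 5.3 nM AmpC reagent; cpd preinc 15 min RT; nitrocefin (800 uM stock) to start; A480 q20 s × 4 min; Activity was normalised to no-enzyme and no-compound control wells.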
Giardia FBPA inh-1 = blocks Giardia fructose-bisphosphate aldolase activity | AID 2451 | hit rate 0.71% among 290,000 | A8B2U2 | Potency, µM (series often up to 59.6 µM), usual class: inhibitors | purified Giardia FBPA; note: nearly all actives have a fitted effect of over 55% in size
Target sequence (A8B2U2 whole entry, looked up): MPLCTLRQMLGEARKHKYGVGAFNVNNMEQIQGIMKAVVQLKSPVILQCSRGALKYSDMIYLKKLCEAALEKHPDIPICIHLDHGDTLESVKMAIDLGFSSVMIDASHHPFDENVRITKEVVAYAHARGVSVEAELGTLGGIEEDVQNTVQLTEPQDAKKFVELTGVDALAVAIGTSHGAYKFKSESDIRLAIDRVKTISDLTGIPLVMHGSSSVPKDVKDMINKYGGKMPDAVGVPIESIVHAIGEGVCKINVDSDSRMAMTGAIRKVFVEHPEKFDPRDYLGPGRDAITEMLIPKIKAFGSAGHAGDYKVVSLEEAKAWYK
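Giardia FBPA (40 nM reagent) was preincubated 10 min at RT with compound (up to 57.5 uM final), then substrate plus GAPDH/TPI/NAD/arsenate coupling system with diaphorase/resazurin was added; resorufin fluorescence (525/598 nm) was read after 20 min.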
AmpC no deterg = blocks E. coli AmpC beta-lactamase in detergent-free assay | hit rate 0.52% among 330,000 | AmpC nitrocefin hydrolysis, absorbance 480 nm, 0.0001% Triton | Potency, µM (series often up to 57.1 µM), actives largely listed as inhibitors | P00811; note: nearly all actives have a fitted effect of over 20% in size
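AmpC (5.3 nM in the dispensed reagent) in 20 mM phosphate pH 7.0 with 0.01% (detergent screen) or 0.0001% Triton X-100 was preincubated with compounds for 15 min at room temperature. Nitrocefin was then added from an 800 uM solution, and hydrolysis was followed at 480 nm.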
Giardia growth = Giardia lamblia growth inhibition. shares compounds with Giardia FBPA inh-1. Giardia lamblia trophozoite growth inhibition. Potency, µM (top dose mostly 57.5 µM), hits mostly inhibitors. hit rate 5% among 1,500;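 note: trophozoites exposed to compound for 48 h at 37 °C; nearly all actives have a fitted effect of over 70% in size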
Mammal cell tox = counter-screen for Giardia aldolase inhibitors: mammalian cell toxicity. Potency, µM (highest dose often 57.5 µM), hits mostly inhibitors. hit rate 4% among 1,500. mammalian cell viability counter-screen, qHTS. AID 2786. shares compounds with Giardia FBPA inh-1;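 note: Chinese hamster ovary cells used as mammalian cytotoxicity surrogate; viability measured as cellular ATP by luminescence; compound exposure lasted 48 h before reading; nearly all actives have a fitted effect of over 60% in size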
Giardia FBPA inh-2 = confirmation of Giardia fructose-bisphosphate aldolase inhibitors. purified Giardia aldolase enzyme activity, qHTS. Potency, µM (titrated, usually from 57.5 µM), actives largely listed as inhibitors. shares compounds with Giardia FBPA inh-1. hit rate 5% among 1,500; note: nearly all actives have a fitted effect of over 45% in size
Rabbit FBPA inh = blocks rabbit muscle aldolase in Giardia aldolase selectivity test. Rabbit muscle FBPA enzyme inhibition, selectivity counter-screen. hit rate 4% among 1,500. Potency, µM (series often up to 57.5 µM), most hits filed as inhibitors. AID 2794. shares compounds with Giardia FBPA inh-1; note: nearly all actives have a fitted effect of over 60% in size
Target sequence (P00883 whole entry, looked up): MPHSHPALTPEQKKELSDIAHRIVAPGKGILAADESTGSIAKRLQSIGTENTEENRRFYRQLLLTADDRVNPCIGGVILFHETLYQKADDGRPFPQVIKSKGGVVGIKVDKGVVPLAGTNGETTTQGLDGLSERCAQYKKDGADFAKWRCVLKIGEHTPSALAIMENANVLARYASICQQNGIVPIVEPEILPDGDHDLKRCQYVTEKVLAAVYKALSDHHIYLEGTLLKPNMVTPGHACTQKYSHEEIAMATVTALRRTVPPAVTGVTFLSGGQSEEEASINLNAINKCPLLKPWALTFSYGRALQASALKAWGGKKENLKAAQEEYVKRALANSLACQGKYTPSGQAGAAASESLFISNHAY
GAPDH counter = GAPDH inhibition flagged for Giardia aldolase hits; shares compounds with Giardia FBPA inh-1; GAPDH coupling enzyme counterscreen, biochemical, qHTS; Potency, µM (doses to about 57.5 µM), hits mostly inhibitors; hit rate 6% among 1,500; note: nearly all actives have a fitted effect of over 55% in size
Numbers stand for hits; n = inactive; u = inconclusive; x = not tested or not shown; [ ] = dose if it differs, or a comment. Calls come from the whole dose curve; as a rule, active = well fitted curve in the direction sought with a large enough effect; inconclusive = small, poorly fitted or top-dose-only effect, or another doubt; inactive = no such curve, though single readings can be large; an effect the other way counts as inactive or inconclusive.

SMILES | AMA1 RON2 block | AmpC inh detg | Giardia FBPA inh-1 | AmpC no deterg | Giardia growth | Mammal cell tox | Giardia FBPA inh-2 | Rabbit FBPA inh | GAPDH counter
CC1=NN(c2nc3ccccc3[nH]2)C(=O)C1Cc1ccccc1 (centres undefined) | n | n | 18µM | n | n | u | n | n | n
CN1CC(C(=O)c2ccc(Cl)cc2)C(c2ccc(N(C)C)cc2)C1 (centres undefined) | u | n | n | n | x | x | x | x | x
Cc1cccc(-n2c(=O)c3ccccc3n(Cc3ccccc3)c2=O)c1 | x | n | x | x | x | x | x | x | x
CC1CCCC/C1=N\NC(=S)Nc1cccnc1 (centres undefined) | n | n | 17.7µM | n | n | n | n | n | n
COc1ccc(CNCCC(c2ccc(OC(C)C)cc2)c2ccccc2OC)cc1 (centres undefined) | n | n | n | n | x | x | x | x | x
NC(=S)NNc1cccc(Cl)c1 | n | n | 13µM | n | n | n | n | n | n
O=C(NC(=S)NNC(=O)c1ccccc1O)c1ccccc1 | n | n | u | n | u | n | n | n | n
CC(C)(C)NC(=O)C1c2ccccc2OCC(=O)N1CC(F)(F)F (centres undefined) | n | x | x | x | x | x | x | x | x
O=C(Nc1nc(-c2ccccn2)cs1)c1cccc(-n2cnnn2)c1 | n | n | 5µM | n | u | 31.6µM | n | n | n
O=C(Nc1nnc(C2=COCCO2)o1)c1ccc(S(=O)(=O)N2CCCCC2)cc1 | n | n | 16µM | n | u | n | n | n | n
COc1ccc(C)cc1NC(=O)c1ccc(NS(=O)(=O)c2cccc3cccnc23)cc1 | n | n | n | n | x | x | x | x | x
CC(C)C[C@H](NC(=O)CNC(=O)[C@H](CCC(N)=O)NC(=O)[C@H](Cc1ccc(O)cc1)NC(=O)[C@@H](NC(=O)[C@H](Cc1ccc(O)cc1)NC(=O)CNC(=O)[C@@H](N)CCCN=C(N)N)C(C)C)C(=O)O | x | x | n | x | x | x | x | x | x
Oc1ccc(/C=N/Nc2ccnc3cc(Cl)ccc23)c(O)c1O | n | n | 14.1µM | n | n | n | u | u | u
CC1(C(=O)NC2CCCCC2)CCC(=O)N1Cc1cccnc1 (centres undefined) | n | u | n | n | x | x | x | x | x
CC1(C(=O)NS(=O)(=O)C2CC2)CCCN(C(=O)c2ccc(C(F)(F)F)cc2)C1 (centres undefined) | n | x | x | x | x | x | x | x | x
O=C(Cc1ccccc1)NNC(=S)NC(=O)c1cccnc1 | n | n | 7.1µM | n | n | n | n | n | n
CCOc1ccc(NC(=S)NC(=O)c2cccnc2)c([N+](=O)[O-])c1 | n | n | 8.91µM | n | 35.5µM | n | n | n | n
CC(=O)NC(c1ccccc1)c1nc(-c2cccc(C#N)c2)cs1 (centres undefined) | n | x | x | x | x | x | x | x | x
COc1ccc(-n2cc(C(=O)OCc3ccc(F)c(F)c3)c3ccccc3c2=O)cc1 | x | n | x | x | x | x | x | x | x
O=C(C[n+]1ccccc1)Nc1c(Cl)cc(Cl)cc1Cl | n | n | 12.6µM | n | n | n | n | n | n
COc1cc(C(=O)NC(=S)Nc2ccc(Cl)cn2)cc(OC)c1OC | n | n | 10µM | n | n | n | n | n | n
Clc1cccc(CN2CCN(Cc3ccco3)CC2)c1 | u | n | 14µM | n | n | n | n | n | n
O=C(c1cccc(F)c1)N1CCC2(CCCN(c3ncccn3)C2)CC1 | x | x | n | x | x | x | x | x | x
Cc1ccc(C(=S)N2CCN(Cc3ccccc3)CC2)cc1 | u | n | 15.8µM | n[2.29 µM] | u | n | n | n | n
COC(=O)c1c(NC(=O)Cc2ccccc2)sc2c1CCN(C(C)C)C2 | n | n | 11µM | n | n | n | n | n | n
SMILES | AMA1 RON2 block | AmpC inh detg | Giardia FBPA inh-1 | AmpC no deterg | Giardia growth | Mammal cell tox | Giardia FBPA inh-2 | Rabbit FBPA inh | GAPDH counter
O=C(O)CSc1c(O)c2ccccc2[nH]c1=O | n | n | 17.7µM | n | u | n | n | n | n
CCCCN1CCc2[nH]c(=S)[nH]c(=O)c2C1 | n | u | 15.8µM | n | u | n | n | n | n
COc1cc(CN2CCN(C(=O)CC(C)C)CC2)cc(OC)c1O | n | n | 15.8µM | n | u | n | 3.98µM | u | n
CCCCCn1c(=O)c(F)cn(Cc2ccc(OC)c([N+](=O)[O-])c2)c1=O | n | n | n | n | x | x | x | x | x
O=c1[nH]c2ccc(Cl)cc2c(-c2ccccc2)c1SC(=S)N1CCOCC1 | n | n | n | n | x | x | x | x | x
Cc1cccc(Cc2c(C)nc3nc(SCC(=O)NCc4ccc(F)cc4)nn3c2C)c1 | x | n | x | x | x | x | x | x | x
Cc1cc(C)nc(N/N=C/c2ccccc2OCC(=O)O)n1 | n | n | 5.01µM | n | n | n | n | n | n
COc1cccc(NC(=O)CN(C)CC(=O)Nc2ccc(Br)cc2)c1 | n | n | n | n | x | x | x | x | x
CCCCNc1nc(C)nc2c1nc(-c1ccccc1)n2CCN1CCCCC1 | x | x | n | x | x | x | x | x | x
COc1cccc(NC(=O)CN(C)CC(=O)Nc2ccc(C)cc2Cl)c1 | n | n | 14µM | n[11.4 µM] | n | n | n | n | n
O=C(Nc1nnc(-c2ccco2)o1)c1ccc(N2C(=O)CCC2=O)cc1 | n | n | 18µM | n | n | n | n | n | n
Cc1cc(=O)oc2c(CN3CCCC3)c(O)ccc12 | n | n | n | n | x | x | x | x | x
C/C(CCC1CC(C)(C)OC1=O)=N\NC(N)=S (centres undefined) | n | n | 17.7µM | n | n | n | n | n | n
Cc1cccc(N(CC(=O)N/N=C/c2cc([N+](=O)[O-])ccc2Cl)S(C)(=O)=O)c1C | n | n | 18µM | n | n | n | n | n | u
Brc1ccc(CN2CCN(Cc3c[nH]c4ccccc34)CC2)cc1 | n | u | 14.1µM | n | 20µM | n | n | n | n

Screens deposited in PubChem BioAssay by National Center for Advancing Translational Sciences (NCATS).
